“And” between values parts separate entries of the source, which are not always exact repeats. Equal values may be shown once. Out of some 5,500 compounds screened, about 2,000 (36%) were called active. Not shown: some 18% with an inconclusive outcome. Cut-off read from the data, not from the text of the source: active = normalized growth mostly below about 0.91 (no sharp cut-off); inconclusive = no clear call, values can overlap the other calls; inactive = mostly above about 0.92. The list shows a part of the results.
Assay: chemical genetic growth profiling, strain panel (AID 1159580);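 note: tested at 20 µM; growth read once vehicle control cultures reached saturation at 30 °C; 1 = growth at the plate median or of vehicle wells; lower values mean less growth of the strain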
Conditions: S. cerevisiae deletion strains, growth OD

Measured: normalized growth

O=c1c(-c2ccc(O)cc2)coc2cc(O)cc(O)c12
inactive: locus YAL013W, strain DEP1, stronger effect = lower value 1.03 | locus YAL021C, strain ccr4, stronger effect = lower value 1.01 | locus YAL026C, strain drs2, stronger effect = lower value 1.02 | locus YAL030W, strain snc1, stronger effect = lower value 1.01 | locus YAL040C, strain CLN3, stronger effect = lower value 0.968 | locus YBL061C, strain skt5, stronger effect = lower value 1.01 | locus YBR009C, strain hhf1, stronger effect = lower value 1.01 | locus YBR021W, strain FUR4, stronger effect = lower value 1 | locus YBR023C, strain chs3, stronger effect = lower value 1.01 | locus YBR171W, strain sec66, stronger effect = lower value 1.01 | locus YBR229C, strain ROT2, stronger effect = lower value 1.02 | locus YBR231C, strain swc5, stronger effect = lower value 1.01 | locus YBR279W, strain paf1, stronger effect = lower value 1 | locus YCL011C, strain gbp2, stronger effect = lower value 1.01 | locus YCL016C, strain dcc1, stronger effect = lower value 1.01 | locus YCL029C, strain bik1, stronger effect = lower value 1.03 | locus YCL061C, strain MRC1 (second series), stronger effect = lower value 1 | locus YCL061C, strain MRC1, stronger effect = lower value 1 | locus YCL069W, strain vba3, stronger effect = lower value 1.02 | locus YCR088W, strain abp1, stronger effect = lower value 1.02 | locus YDL005C, strain med2, stronger effect = lower value 1 | locus YDL035C, strain GPR1, stronger effect = lower value 1.07 | locus YDL040C, strain nat1, stronger effect = lower value 1.01 | locus YDL074C, strain BRE1, stronger effect = lower value 1.14 | locus YDL101C, strain DUN1, stronger effect = lower value 1.03 | locus YDL185W, strain tfp1, stronger effect = lower value 1.02 | locus YDL192W, strain arf1, stronger effect = lower value 1.04 | locus YDR001C, strain nth1, stronger effect = lower value 1.01 | locus YDR069C, strain doa4, stronger effect = lower value 1.01 | locus YDR101C, strain arx1, stronger effect = lower value 1 | locus YDR137W, strain rgp1, stronger effect = lower value 0.983 | locus YDR150W, strain NUM1, stronger effect = lower value 0.996 | locus YDR159W, strain sac3, stronger effect = lower value 1.02 | locus YDR162C, strain NBP2, stronger effect = lower value 1.04 | locus YDR195W, strain ref2 1.03 | locus YDR297W, strain sur2, stronger effect = lower value 1.01 | locus YDR318W, strain mcm21, stronger effect = lower value 1.02 | locus YDR334W, strain swr1, stronger effect = lower value 0.989 | locus YDR335W, strain msn5, stronger effect = lower value 1.02 | locus YDR363W, strain ESC2, stronger effect = lower value 0.994 | locus YDR388W, stronger effect = lower value 1.03 | locus YDR392W, strain spt3, stronger effect = lower value 0.989 | locus YDR502C, strain sam2, stronger effect = lower value 1.02 | locus YEL003W, strain gim4, stronger effect = lower value 1.01 | locus YEL037C, strain rad23, stronger effect = lower value 1.01 | locus YEL061C, strain CIN8 (second series), stronger effect = lower value 1.01 | locus YER002W, strain NOP16, stronger effect = lower value 0.996 | locus YER015W, strain faa2, stronger effect = lower value 1.01 | locus YER016W, strain bim1, stronger effect = lower value 1.01 | locus YER110C, stronger effect = lower value 1.04 | locus YER111C, strain swi4, stronger effect = lower value 1.03 | locus YER155C, strain BEM2 (second series), stronger effect = lower value 1.02 | locus YER155C, strain BEM2, stronger effect = lower value 1.03 | locus YER167W, strain BCK2, stronger effect = lower value 1.03 | locus YFR010W, strain ubp6, stronger effect = lower value 0.995 | locus YGL078C, strain dbp3, stronger effect = lower value 1.03 | locus YGL086W, strain mad1, stronger effect = lower value 1.01 | locus YGL167C, strain pmr1, stronger effect = lower value 1.01 | locus YGL173C, strain kem1, stronger effect = lower value 1.01 | locus YGL227W, strain vid30, stronger effect = lower value 1.01 | locus YGL240W, strain doc1, stronger effect = lower value 1.01 | locus YGL248W, strain PDE1, stronger effect = lower value 1.07 | locus YGL253W, strain hxk2, stronger effect = lower value 1 | locus YGR078C, strain PAC10, stronger effect = lower value 1.06 | locus YGR135W, strain pre9, stronger effect = lower value 1.05 | locus YGR252W, strain gcn5, stronger effect = lower value 0.958 | locus YHR013C, strain ard1, stronger effect = lower value 1.03 | locus YHR027C, strain rpn1, stronger effect = lower value 1.01 | locus YHR030C, strain SLT2, stronger effect = lower value 0.984 and 1.04 | locus YHR079C, strain IRE1 (second series), stronger effect = lower value 1.02 | locus YHR079C, strain IRE1, stronger effect = lower value 1.01 | locus YHR094C, strain hxt1, stronger effect = lower value 1.04 | locus YHR129C, strain ARP1, stronger effect = lower value 1.05 | locus YHR142W, strain chs7, stronger effect = lower value 0.991 | locus YHR200W, strain rpn10, stronger effect = lower value 1.02 | locus YIL066C, strain RNR3, stronger effect = lower value 1.05 | locus YIL073C, strain SPO22, stronger effect = lower value 1.13 | locus YIL125W, strain kgd1, stronger effect = lower value 1.03 | locus YIR030C, strain dcg1, stronger effect = lower value 1.03 | locus YJL092W, strain hpr5, stronger effect = lower value 1.01 | locus YJL095W, strain BCK1 (second series), stronger effect = lower value 1.01 | locus YJL095W, strain BCK1, stronger effect = lower value 1.11 and 1.05 | locus YJL115W, strain asf1, stronger effect = lower value 0.999 | locus YJL129C, strain trk1, stronger effect = lower value 0.997 | locus YJL134W, strain LCB3, stronger effect = lower value 1.03 | locus YJL154C, strain vps35, stronger effect = lower value 1 | locus YJL164C, strain tpk1, stronger effect = lower value 0.95 | locus YJL166W, strain qcr8, stronger effect = lower value 1 | locus YJL168C, strain set2, stronger effect = lower value 1.03 | locus YJL187C, strain SWE1 (second series), stronger effect = lower value 1.05 | locus YJL187C, strain SWE1, stronger effect = lower value 1 | locus YJR066W, strain TOR1, stronger effect = lower value 0.999 | locus YKL009W, strain mrt4, stronger effect = lower value 1.04 | locus YKL068W, stronger effect = lower value 1 | locus YKL085W, strain MDH1 (second series), stronger effect = lower value 1.02 | locus YKL085W, strain MDH1, stronger effect = lower value 1.02 | locus YKL160W, strain elf1, stronger effect = lower value 1 | locus YKL190W, strain CNB1, stronger effect = lower value 1.02 | locus YKR001C, strain vps1, stronger effect = lower value 1.03 | locus YKR026C, strain gcn3, stronger effect = lower value 1.02 | locus YKR091W, strain srl3, stronger effect = lower value 1.01 | locus YLL001W, strain dnm1, stronger effect = lower value 1.02 | locus YLL026W, stronger effect = lower value 1.02 | locus YLL041C, strain sdh2, stronger effect = lower value 1 | locus YLR027C, strain aat2, stronger effect = lower value 1.01 | locus YLR039C, strain RIC1, stronger effect = lower value 1.21 | locus YLR058C, strain SHM2, stronger effect = lower value 1.05 | locus YLR102C, strain apc9, stronger effect = lower value 1.03 | locus YLR113W, strain HOG1, stronger effect = lower value 1.07 | locus YLR221C, strain rsa3, stronger effect = lower value 1 | locus YLR258W, strain gsy2, stronger effect = lower value 1.01 | locus YLR262C, strain YPT6 (second series), stronger effect = lower value 1.01 | locus YLR268W, strain sec22, stronger effect = lower value 1.03 | locus YLR320W, strain mms22, stronger effect = lower value 1 | locus YLR342W, strain FKS1, stronger effect = lower value 1.01 | locus YLR357W, strain rsc2, stronger effect = lower value 0.987 | locus YLR370C, strain arc18, stronger effect = lower value 1.01 | locus YLR371W, strain rom2, stronger effect = lower value 1.06 | locus YLR384C, strain iki3, stronger effect = lower value 1.02 | locus YLR418C, strain cdc73, stronger effect = lower value 1.05 | locus YML016C, strain PPZ1, stronger effect = lower value 1.03 | locus YML032C, strain rad52, stronger effect = lower value 1.02 | locus YML120C, strain ndi1, stronger effect = lower value 1.02 | locus YML124C, strain tub3, stronger effect = lower value 1.02 | locus YMR058W, strain fet3, stronger effect = lower value 1.01 | locus YMR078C, strain ctf18, stronger effect = lower value 1.03 | locus YMR125W, strain sto1, stronger effect = lower value 1.01 | locus YMR129W, stronger effect = lower value 1.01 | locus YMR205C, strain PFK2, stronger effect = lower value 1.02 | locus YMR223W, strain ubp8, stronger effect = lower value 1.03 | locus YMR231W, strain pep5, stronger effect = lower value 1 | locus YMR263W, strain SAP30, stronger effect = lower value 1.03 | locus YMR307W, strain GAS1, stronger effect = lower value 1.17 and 0.992 | locus YNL067W, strain RPL9B, stronger effect = lower value 1.03 | locus YNL071W, strain lat1, stronger effect = lower value 1.02 | locus YNL128W, strain TEP1, stronger effect = lower value 1.06 | locus YNL175C, strain NOP13, stronger effect = lower value 1.01 | locus YNL183C, strain NPR1, stronger effect = lower value 0.993 | locus YNL197C, strain WHI3, stronger effect = lower value 1.01 | locus YNL209W, strain ssb2, stronger effect = lower value 0.996 | locus YNL224C, strain SQS1, stronger effect = lower value 1 | locus YNL233W, strain BNI4, stronger effect = lower value 1.08 | locus YNL248C, strain rpa49, stronger effect = lower value 0.999 | locus YNL250W, strain rad50, stronger effect = lower value 1.04 | locus YNL271C, strain bni1, stronger effect = lower value 1.02 | locus YNL298W, strain CLA4, stronger effect = lower value 1.04 | locus YNL307C, strain MCK1, stronger effect = lower value 1.06 | locus YNL322C, strain KRE1 (second series), stronger effect = lower value 1.01 | locus YNL322C, strain KRE1, stronger effect = lower value 0.996 | locus YNR049C, strain mso1, stronger effect = lower value 1.01 | locus YNR052C, strain pop2, stronger effect = lower value 1.05 | locus YOL006C, strain TOP1, stronger effect = lower value 1.26 | locus YOL012C, strain htz1 0.919 | locus YOL147C, strain pex11, stronger effect = lower value 1.01 | locus YOR001W, strain rrp6, stronger effect = lower value 1.01 | locus YOR061W, strain CKA2, stronger effect = lower value 1.04 | locus YOR069W, strain VPS5, stronger effect = lower value 1.03 | locus YOR070C, strain gyp1, stronger effect = lower value 1 | locus YOR080W, strain dia2, stronger effect = lower value 1.01 | locus YOR083W, strain WHI5 (second series), stronger effect = lower value 1.03 | locus YOR083W, strain WHI5, stronger effect = lower value 0.997 | locus YOR106W, strain vam3, stronger effect = lower value 0.977 | locus YOR136W, strain idh2, stronger effect = lower value 1.03 | locus YOR144C, strain elg1, stronger effect = lower value 1.02 | locus YOR184W, strain ser1, stronger effect = lower value 1 | locus YOR231W, strain MKK1, stronger effect = lower value 1.04 | locus YOR265W, strain rbl2, stronger effect = lower value 1.01 | locus YOR270C, strain vph1, stronger effect = lower value 0.982 | locus YOR290C, strain snf2, stronger effect = lower value 0.989 | locus YOR316C, strain cot1, stronger effect = lower value 1.02 | locus YPL051W, strain arl3, stronger effect = lower value 0.989 | locus YPL055C, strain LGE1, stronger effect = lower value 1.08 and 1.02 | locus YPL078C, strain atp4, stronger effect = lower value 1.01 | locus YPL106C, strain sse1, stronger effect = lower value 1.02 | locus YPL240C, strain hsp82, stronger effect = lower value 0.992 | locus YPL241C, strain CIN2, stronger effect = lower value 1 | locus YPL256C, strain CLN2, stronger effect = lower value 1.05 | locus YPR119W, strain clb2, stronger effect = lower value 1.03 | locus YPR141C, strain kar3, stronger effect = lower value 1.02 | locus YPR163C, strain tif3, stronger effect = lower value 1.04 | locus YPR167C, strain met16, stronger effect = lower value 1.03 | strain wtn01, stronger effect = lower value 1.02

From PubChem BioAssay AID1159580 (chemical genetic matrix, 2015)
